In the library only some 11% were active in any assay of this set; here they are far more common.
SW480 rerep: DNA re-replication induction in SW480 cells; Potency, µM (series often up to 46.1 µM), inactives show at the highest dose re-replication activation, actives largely listed as activators; 340,000 compounds, 1.8% hits; SW480 DNA re-replication, Hoechst DNA content imaging, 48 h; further: potency means the concentration at half of the fitted maximal effect; % of control where 0% means no effect; nearly all actives have a fitted effect of over 55% in size
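SW480 cells exposed to compounds for 48 hr at 37 C, 5% CO2, then Hoechst-stained 40 min. Nuclear DNA content imaged by fluorescence scanning (405 nm excitation, 500-530 nm emission); re-replication scored as increased high-intensity nuclei.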
Gal4-VP16 FLuc: counter-screen for ROR gamma inhibitors: Gal4-VP16 reporter | Drosophila S2 Gal4-VP16 UAS-luciferase, luminescence, 20 h | Potency, µM (top dose mostly 53.6 µM), for inactives: top-dose activity, negative = inhibition, actives largely listed as inhibitors | 310,000 compounds, 3.5% hits | AID 2546;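 further: Gal4-VP16 expression switched on by copper sulfate through the metallothionein promoter; potency means the concentration at half of the fitted maximal effect; on the % scale 0 is the no-effect control and ±100 the full control effect; nearly all actives have a fitted effect of over 50% in size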
IL1B secr inh: inflammasome signaling inhibition, IL-1 beta readout. THP-1 LPS/ATP IL-1B secretion, AlphaLISA, 16 h; active compounds read low. activity change, % at 57.5 µM. 360,000 compounds, 4.7% hits. AID 743279; in the data active means activity change below about -50%; inconclusive means mostly about -30% to -49%; further: on the % scale 0 is the no-effect control and ±100 the full control effect
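THP-1 cells pretreated 1 hr with compounds (up to 57.5 uM final), then stimulated with LPS (250 ng/mL final) plus ATP (1.25 mM final); secreted IL-1B measured by AlphaLISA after 16 hr, decreased signal indicating inhibition.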
RORgamma inh: inhibitors of mouse ROR gamma transcriptional activity. Drosophila S2 Gal4-RORgamma UAS-luciferase reporter, 20 h. P51450. 310,000 compounds, 5.4% hits. Potency, µM (titrated, usually from 53.6 µM), without a hit: top-dose activity change, negative = inhibition, actives largely listed as inhibitors; further: potency means the concentration at half of the fitted maximal effect; on the % scale 0 is the no-effect control and ±100 the full control effect; nearly all actives have a fitted effect of over 60% in size
Target sequence (P51450 whole entry, looked up, the tested form may be a part): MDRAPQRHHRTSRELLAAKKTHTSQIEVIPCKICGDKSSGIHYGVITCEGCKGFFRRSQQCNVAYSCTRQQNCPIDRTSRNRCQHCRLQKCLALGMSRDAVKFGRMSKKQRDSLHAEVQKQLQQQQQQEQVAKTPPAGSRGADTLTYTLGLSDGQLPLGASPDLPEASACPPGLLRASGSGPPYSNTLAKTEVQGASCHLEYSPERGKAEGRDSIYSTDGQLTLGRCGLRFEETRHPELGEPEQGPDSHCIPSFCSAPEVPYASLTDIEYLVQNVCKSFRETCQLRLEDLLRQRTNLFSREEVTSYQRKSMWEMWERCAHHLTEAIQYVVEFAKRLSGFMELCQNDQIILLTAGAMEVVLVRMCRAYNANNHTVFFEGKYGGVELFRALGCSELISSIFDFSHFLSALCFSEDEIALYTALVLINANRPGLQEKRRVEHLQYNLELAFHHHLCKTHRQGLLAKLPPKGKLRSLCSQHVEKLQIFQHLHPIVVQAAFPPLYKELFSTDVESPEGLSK
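Read-out: Photinus luciferase luminescence; inhibitors lower reporter signal. Insect Schneider cells with Gal4-ROR gamma fusion under metallothionein promoter, UAS reporter; 700 uM final copper sulfate induction, 20 hr, ambient temperature.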
MCF10A rereplic: inducers of DNA re-replication in MCF 10A breast cells; MCF 10A DNA re-replication, Hoechst nuclear intensity, 48 h; 350,000 compounds, 2.9% hits; Potency, µM (series often up to 46.1 µM), for inactives: top-dose activity, positive = re-replication, usual class: activators; further: potency means the concentration at half of the fitted maximal effect; % of control where 0% means no effect; nearly all actives have a fitted effect of over 50% in size
* marks the source's active call; other numbers are inactive results; ? = inconclusive; . = not tested or not shown; [ ] = remark or other dose. Unless noted, the call rests on the fitted dose curve; in most records, active means well fitted curve in the direction sought with a large enough effect; inconclusive means small, poorly fitted or top-dose-only effect, or another doubt; inactive means no such curve, though single readings can be large; an effect the other way counts as inactive or inconclusive.

SMILES | SW480 rerep | Gal4-VP16 FLuc | IL1B secr inh | RORgamma inh | MCF10A rereplic
Cc1ccc(C(=O)Nc2cccc(-c3cn4ccccc4n3)c2)cc1 | 11.4% | -3.3% | -51.6* | -29.4% | ?
CCOc1cc(NC(=O)c2cccs2)c(OCC)cc1NC(=O)CCC(=O)NCC1CCCO1 (stereo not given) | 6.51µM* | -0.6% | -0.9 | 1.4% | ?
COCCNC(=O)CSc1nc2ccc(N3CCOCC3)cc2c(=O)n1CCc1ccccc1 | -11.2% | ? | -18.7 | 3.55µM* | 25.7%
CC(=O)Nc1ncnc2c1c(-c1ccc(Cl)cc1)nn2C(C)(C)C | -17.2% | -6.8% | 93.5 | ? | ?
O=C(Nc1ccc(Cl)cc1)Nc1nc(-c2sccc2Br)cs1 | 21.1% | ? | 0.0 | -43.7% | 11.4%
Cc1cccc(NS(=O)(=O)c2cccc(C(=O)N3CCCCCCC3)c2)c1 | -5.6% | . | -60.2* | . | -3.9%
CCn1nc(NC(=O)Cc2ccc(OC)cc2)c2cc3cc(C)ccc3nc21 | 7.31µM* | -8.7% | 44.6 | -0.8% | 1.84µM*
O=C(O)/C=C1\CCCc2ccccc2[C@H]1O | . | -9.8% | . | 1.6% | .
CN(CC(=O)Nc1ccccc1Br)C(=O)c1ccccc1OCc1ccccc1Cl | -106.4% | . | -82.2* | . | ?
CCOc1cc(NC(=S)NCC2CCCO2)c(OCC)cc1NC(=O)c1cccc(F)c1 (stereo not given) | -3.0% | 4.47µM* | 71.2 | 3.55µM* | 3.0%
S=C(Nc1cccc(Cl)c1Cl)NC1CCN(Cc2ccccc2)CC1 | 3.0% | ? | -81.5* | -41.4% | 4.2%
Cc1cc(C)c(S(=O)(=O)/N=C2\C=C(Nc3ccc(C(=O)O)cc3)C(=O)c3ccccc32)c(C)c1 | ? | 10µM* | -104.3* | ? | 16.7%
CC(C)NS(=O)(=O)c1ccc(Oc2ncc(C(F)(F)F)cc2Cl)cc1 | -1.5% | 0.7% | -2.5 | ? | ?
CCOc1ccc(C(=O)Cc2cc(OC)c(OC)cc2[N+](=O)[O-])cc1 | 5.8µM* | -2.2% | 3.2 | 8.0% | 4.61µM*
COc1ccccc1C(O)c1ncc(-c2ccccc2C)[nH]1 (stereo not given) | . | . | 22.3 | . | .
COc1ccccc1CN1CCC2(CC1)CCN(C(=O)c1c(C)noc1C)CC2 | . | -4.5% | . | -22.1% | .
Cc1oc(-c2ccc(Cl)cc2)nc1CN1CCCC(C(=O)NCc2cccnc2)C1 (stereo not given) | -2.5% | 0.8% | -72.1* | ? | -2.5%
C[C@@H]1CN([C@@H](C)CO)C(=O)CCCn2cc(nn2)CO[C@H]1CN(C)C(=O)c1cc(-c2ccccc2)on1 | . | . | 7.0 | . | .
COc1cc(OC)c(C(=O)NNC(=S)NC2CCCCC2)cc1OC | -1.0% | -10.8% | -14.3 | ? | 9.1%
COc1ccccc1C(=O)Nc1sc(C(=O)N2CCCC2)c(C)c1C#N | -19.4% | 7.94µM* | -5.0 | 3.98µM* | -9.7%
C(=N\Nc1nc2ccccc2s1)/c1ccco1 | -18.4% | ? | ? | 11.2µM* | -18.8%
Cc1ccc(NCc2n[nH]c(=S)n2-c2ccccc2)cc1 | 4.4% | -4.8% | 30.4 | 8.91µM* | 1.5%
NC(=O)c1cc(-c2ccccc2)nc(N2CCOCC2)n1 | ? | -16.1% | -50.5* | -12.7% | 5.7%
CC#CC(=O)NCC1(N(C)Cc2ccccc2)Cc2ccccc2C1 | 1.4% | 8.0% | 0.0 | 12.5% | 17.5%
CC(=O)c1ccc(C2C=CC(O)C(CO)O2)cc1 (stereo not given) | . | 6.6%[10 µM] | . | 0.4%[10 µM] | .
SMILES | SW480 rerep | Gal4-VP16 FLuc | IL1B secr inh | RORgamma inh | MCF10A rereplic
COc1ccc(C(CCNC(C)c2ccccc2)c2ccc(F)cc2)cc1 (stereo not given) | -51.8% | ? | -50.2* | -11.8% | ?
CC(=O)Nc1ccc(NC(=O)C(C)OC(=O)CCSc2ccccc2Cl)cc1 (stereo not given) | -2.8% | . | -16.2 | . | 6.9%
C[C@H](NC(=O)c1nc[nH]c1C(=O)N[C@@H](Cc1ccccc1)C(=O)OCc1ccccc1)C(=O)OC(C)(C)C | 1.4% | ? | 14.0 | ? | 23.3%
Cc1cccc(C)c1OCC(=O)N=Nc1c(O)[nH]c2ccc(Br)cc12 | ? | -4.5% | 13.6 | -14.3% | 20.6µM*
CC(C)(C)c1ccc(OCC(=O)NNC(=S)NC(=O)c2ccccc2[N+](=O)[O-])c(Br)c1 | ? | 15.8µM* | -10.0 | 11.2µM* | 20.6µM*
Cc1cn([C@H]2C[C@H](O)[C@@H](CNC/C=C/c3ccccc3[N+](=O)[O-])O2)c(=O)[nH]c1=O | . | . | -12.1 | . | .
COc1ccc2c(c1)OC[C@H]1[C@H]2N2C(=O)c3cc(Cl)ccc3NC(=O)[C@@]2(C)[C@H]1c1ccccc1 | ? | . | ? | . | -5.4%
CN1CC2=Cc3ccccc3OC23Oc2ccccc2C=C3C1 | ? | 5.6% | -116.7* | -41.6% | ?
COc1ccc(CCNC(=O)c2ccccc2NC(=O)C2=C(C)OCCS2)c(OC)c1 | -11.0% | -5.1% | 0.0 | ? | 1.9%
Cc1nc(N2CCCCC2C)c2c(C)c(C(=O)Nc3cccc(C(F)(F)F)c3)sc2n1 (stereo not given) | 26.5% | 6.3% | -73.2* | -7.4% | 18.4µM*
CC(=O)Oc1c(Cl)cc(N(C(C)=O)S(=O)(=O)c2ccccc2)c2ccccc12 | 6.51µM* | . | 185.9 | . | ?
Cc1cc(OCC(=O)OCC(=O)N(Cc2ccccc2)C(C)(C)C)ccc1Cl | . | . | 8.2 | . | .
O=C(Nc1ccc(F)c(F)c1)c1ccc(-n2cncn2)c([N+](=O)[O-])c1 | -19.8% | . | ? | . | 3.5%
C/C(O)=C(\C#N)c1nc2ccccc2[nH]1 | -14.2%[9.22 µM] | 14.1µM* | -2.4 | ? | 11.9%
Cc1nn2c(NCC(C)C)c3c(nc2c1-c1ccccc1)CCC3 | -1.6% | 5.5% | 3.8 | ? | 17.8%
COc1ccccc1CNC(=O)COC(=O)c1cc(C)nc2ccccc12 | -4.0% | . | 23.0 | . | 6.1%
O=C(c1ccc2c(=O)n3c(nc2c1)CCC3)N1CCCSC1=Nc1ccccc1 | -2.1% | . | 13.9 | . | -8.0%
COc1ccccc1C(=O)COC(=O)Cc1ccccc1F | -2.1% | . | 2.4 | . | -5.8%
CCC1(C)Cc2c(sc3nc(NN)n(C)c(=O)c23)CO1 (stereo not given) | ? | 14.1µM* | 51.9 | -10.2% | 20.6µM*
CCCCc1ccc(S(=O)(=O)NC(=O)C2(C)CCN2C(=O)Cc2ccccc2)cc1 (stereo not given) | . | . | 14.9 | . | .
CCc1nc2c(OCCC3CCCCC3)cccn2c1N(C=O)Cc1ccc(OC)cc1 | . | . | -21.9 | . | .
CSc1nc2ccc(NC(=O)CS(=O)(=O)c3ccccc3)cc2s1 | . | . | -22.1 | . | .
